# Source: paper PMC7862700, “An all-to-all approach to the identification of sequence-specific readers for epigenetic DNA modifications on cytosine”
# Columns and labels:
# Assay in all cases: DAPPL (digital affinity profiling via proximity ligation, sequencing); 10 mM Tris-HCl pH 7.5, 50 mM NaCl, 1 mM DTT, 4% glycerol, room temperature, 30 min; GST-TFs on glutathione beads, 16-mer random dsDNA library, 0.1% formaldehyde crosslink after washing; high values mean tight binding
# FLI1 = molecular target: T1, FLI1 (Homo sapiens, UniProt Q01543 1-452); details: protein: recombinant; tags: N-terminal GST; dsDNA, one strand shown
# T1 sequence: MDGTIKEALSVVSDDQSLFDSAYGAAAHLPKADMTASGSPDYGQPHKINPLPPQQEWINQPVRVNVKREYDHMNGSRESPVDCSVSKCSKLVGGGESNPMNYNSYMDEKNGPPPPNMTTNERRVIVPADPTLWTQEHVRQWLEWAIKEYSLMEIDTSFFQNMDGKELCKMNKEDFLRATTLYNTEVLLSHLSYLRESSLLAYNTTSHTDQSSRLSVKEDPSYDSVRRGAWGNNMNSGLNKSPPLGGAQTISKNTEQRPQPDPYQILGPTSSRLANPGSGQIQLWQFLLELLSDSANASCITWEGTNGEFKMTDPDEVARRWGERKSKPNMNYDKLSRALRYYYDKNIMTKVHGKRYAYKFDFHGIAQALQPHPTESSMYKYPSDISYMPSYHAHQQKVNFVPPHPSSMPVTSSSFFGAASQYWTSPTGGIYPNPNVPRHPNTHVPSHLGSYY
# Method in brief: (§1)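 The binding signal reported is, for every hexamer, its read frequency for a factor over its read frequency for the tag-only sample. Reads came from pools of yeast-expressed, GST-fused human transcription factors on glutathione beads, barcoded with DNA and mixed with that sample, which were incubated with 200 nmole of a random double-stranded 16-mer DNA library in Tris/NaCl/DTT/glycerol buffer at room temperature for 30 min. After washing, the pools were crosslinked with 0.1% formaldehyde, proximity-ligated with BsaI/T4 ligase for 1 h at 37 °C, PCR-amplified and sequenced on an Illumina NextSeq500.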
# ELK1 = molecular target: T2, ELK1 (Homo sapiens, UniProt P19419 1-428); details: protein: recombinant; tags: N-terminal GST; dsDNA, one strand shown
# T2 sequence: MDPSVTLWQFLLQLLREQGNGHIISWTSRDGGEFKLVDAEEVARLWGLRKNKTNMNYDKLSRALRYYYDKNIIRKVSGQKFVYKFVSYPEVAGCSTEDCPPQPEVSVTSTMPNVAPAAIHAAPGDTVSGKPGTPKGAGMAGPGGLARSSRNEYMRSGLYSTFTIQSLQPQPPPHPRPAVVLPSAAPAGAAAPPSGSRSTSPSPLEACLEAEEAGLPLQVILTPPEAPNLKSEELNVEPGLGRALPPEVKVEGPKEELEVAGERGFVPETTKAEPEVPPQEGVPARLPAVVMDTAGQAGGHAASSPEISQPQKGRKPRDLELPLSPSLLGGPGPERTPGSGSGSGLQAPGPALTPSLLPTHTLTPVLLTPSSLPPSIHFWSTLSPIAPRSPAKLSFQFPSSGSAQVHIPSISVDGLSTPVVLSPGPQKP
# Method in brief: as §1
# GABPA = molecular target: T3, GABPA (Homo sapiens, UniProt Q06546 1-454); details: protein: recombinant; tags: N-terminal GST; dsDNA, one strand shown
# T3 sequence: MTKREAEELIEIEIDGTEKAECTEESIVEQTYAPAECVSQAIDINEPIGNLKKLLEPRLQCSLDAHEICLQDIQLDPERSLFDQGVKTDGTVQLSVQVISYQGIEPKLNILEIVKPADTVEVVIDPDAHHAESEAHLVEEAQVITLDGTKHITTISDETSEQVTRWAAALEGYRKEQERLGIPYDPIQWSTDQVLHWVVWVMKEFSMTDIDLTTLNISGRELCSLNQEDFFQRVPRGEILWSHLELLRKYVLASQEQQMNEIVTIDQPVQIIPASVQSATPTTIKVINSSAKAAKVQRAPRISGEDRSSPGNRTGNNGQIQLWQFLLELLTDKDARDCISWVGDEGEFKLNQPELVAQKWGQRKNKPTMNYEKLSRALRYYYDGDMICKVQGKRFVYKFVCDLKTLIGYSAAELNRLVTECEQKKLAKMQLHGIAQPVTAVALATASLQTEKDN
# Method in brief: as §1
# ERG = molecular target: T4, ERG (Homo sapiens, UniProt P11308 1-479); details: protein: recombinant; tags: N-terminal GST; dsDNA, one strand shown
# T4 sequence: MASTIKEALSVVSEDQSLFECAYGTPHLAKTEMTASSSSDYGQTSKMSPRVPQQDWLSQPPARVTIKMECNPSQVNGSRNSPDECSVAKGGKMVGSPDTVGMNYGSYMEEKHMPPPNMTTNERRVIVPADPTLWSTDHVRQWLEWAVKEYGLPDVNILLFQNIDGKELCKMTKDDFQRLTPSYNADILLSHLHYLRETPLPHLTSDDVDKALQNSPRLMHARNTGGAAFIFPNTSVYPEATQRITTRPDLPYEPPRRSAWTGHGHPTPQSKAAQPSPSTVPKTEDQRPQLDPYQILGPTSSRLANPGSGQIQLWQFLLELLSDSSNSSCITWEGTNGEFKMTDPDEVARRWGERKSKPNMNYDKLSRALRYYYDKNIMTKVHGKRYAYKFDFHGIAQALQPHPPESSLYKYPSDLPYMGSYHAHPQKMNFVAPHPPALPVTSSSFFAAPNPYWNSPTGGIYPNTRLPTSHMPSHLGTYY
# Method in brief: as §1
# ELF1 = ELF1 (Homo sapiens, UniProt P32519 1-619); details: protein: recombinant; tags: N-terminal GST; dsDNA, one strand shown
# Chain of ELF1 (P32519 whole entry): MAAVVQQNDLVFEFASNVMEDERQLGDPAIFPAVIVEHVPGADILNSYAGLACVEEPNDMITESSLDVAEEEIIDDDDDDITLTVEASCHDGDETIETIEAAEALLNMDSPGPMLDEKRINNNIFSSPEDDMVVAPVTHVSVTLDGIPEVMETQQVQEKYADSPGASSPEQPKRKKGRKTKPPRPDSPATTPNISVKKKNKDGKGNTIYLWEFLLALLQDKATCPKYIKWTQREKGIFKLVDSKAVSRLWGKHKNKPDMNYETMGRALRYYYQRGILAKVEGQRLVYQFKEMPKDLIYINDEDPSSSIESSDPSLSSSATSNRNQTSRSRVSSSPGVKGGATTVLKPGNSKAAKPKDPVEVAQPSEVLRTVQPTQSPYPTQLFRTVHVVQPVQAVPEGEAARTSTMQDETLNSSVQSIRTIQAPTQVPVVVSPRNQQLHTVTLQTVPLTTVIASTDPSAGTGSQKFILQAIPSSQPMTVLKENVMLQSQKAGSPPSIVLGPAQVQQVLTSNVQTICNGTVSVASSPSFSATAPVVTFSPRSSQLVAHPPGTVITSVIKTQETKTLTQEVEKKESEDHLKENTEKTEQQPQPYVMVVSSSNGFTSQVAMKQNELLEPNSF
# Method in brief: as §1
# EHF = molecular target: T5, EHF (Homo sapiens, UniProt Q9NZC4 1-300); details: protein: recombinant; tags: N-terminal GST; dsDNA, one strand shown
# T5 sequence: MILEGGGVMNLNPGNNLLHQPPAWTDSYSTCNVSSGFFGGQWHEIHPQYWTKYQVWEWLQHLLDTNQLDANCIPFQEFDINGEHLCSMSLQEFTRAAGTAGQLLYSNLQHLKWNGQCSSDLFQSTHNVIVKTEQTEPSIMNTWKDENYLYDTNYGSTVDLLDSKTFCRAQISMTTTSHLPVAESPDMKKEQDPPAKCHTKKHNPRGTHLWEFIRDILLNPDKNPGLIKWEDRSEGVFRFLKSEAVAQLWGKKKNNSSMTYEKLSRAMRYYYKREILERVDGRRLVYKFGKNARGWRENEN
# Method in brief: as §1
# SPI1 = SPI1 (Homo sapiens, UniProt P17947 1-270); details: protein: recombinant; tags: N-terminal GST; dsDNA, one strand shown
# Method in brief: as §1
# SPIB = SPIB (Homo sapiens, UniProt Q01892 1-262); details: protein: recombinant; tags: N-terminal GST; dsDNA, one strand shown
# Chain of SPIB (Q01892 whole entry): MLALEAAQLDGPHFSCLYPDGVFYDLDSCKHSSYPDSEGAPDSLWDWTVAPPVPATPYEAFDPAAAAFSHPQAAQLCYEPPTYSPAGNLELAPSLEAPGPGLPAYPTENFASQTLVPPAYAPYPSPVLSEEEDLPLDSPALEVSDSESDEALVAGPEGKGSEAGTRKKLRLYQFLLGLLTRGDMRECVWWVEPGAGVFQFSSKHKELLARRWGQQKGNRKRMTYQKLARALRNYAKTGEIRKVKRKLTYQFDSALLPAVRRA
# Method in brief: as §1
# ELK3 = molecular target: T6, ELK3 (Homo sapiens, UniProt P41970 1-407); details: protein: recombinant; tags: N-terminal GST; dsDNA, one strand shown
# T6 sequence: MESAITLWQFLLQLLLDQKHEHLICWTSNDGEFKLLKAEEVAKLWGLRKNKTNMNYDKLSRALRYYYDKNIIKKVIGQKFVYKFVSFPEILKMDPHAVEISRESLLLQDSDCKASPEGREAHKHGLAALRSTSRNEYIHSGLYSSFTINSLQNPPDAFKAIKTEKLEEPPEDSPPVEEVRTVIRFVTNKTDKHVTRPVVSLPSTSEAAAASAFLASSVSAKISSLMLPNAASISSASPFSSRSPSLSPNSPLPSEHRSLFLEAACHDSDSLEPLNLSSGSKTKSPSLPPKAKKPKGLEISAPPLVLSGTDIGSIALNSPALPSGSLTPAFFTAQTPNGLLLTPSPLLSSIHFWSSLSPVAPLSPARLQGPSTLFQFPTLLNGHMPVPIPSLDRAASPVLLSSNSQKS
# Method in brief: as §1
# ETV5 = ETV5 (Homo sapiens, UniProt P41161 1-510); details: protein: recombinant; tags: N-terminal GST; dsDNA, one strand shown
# Chain of ETV5 (P41161 whole entry): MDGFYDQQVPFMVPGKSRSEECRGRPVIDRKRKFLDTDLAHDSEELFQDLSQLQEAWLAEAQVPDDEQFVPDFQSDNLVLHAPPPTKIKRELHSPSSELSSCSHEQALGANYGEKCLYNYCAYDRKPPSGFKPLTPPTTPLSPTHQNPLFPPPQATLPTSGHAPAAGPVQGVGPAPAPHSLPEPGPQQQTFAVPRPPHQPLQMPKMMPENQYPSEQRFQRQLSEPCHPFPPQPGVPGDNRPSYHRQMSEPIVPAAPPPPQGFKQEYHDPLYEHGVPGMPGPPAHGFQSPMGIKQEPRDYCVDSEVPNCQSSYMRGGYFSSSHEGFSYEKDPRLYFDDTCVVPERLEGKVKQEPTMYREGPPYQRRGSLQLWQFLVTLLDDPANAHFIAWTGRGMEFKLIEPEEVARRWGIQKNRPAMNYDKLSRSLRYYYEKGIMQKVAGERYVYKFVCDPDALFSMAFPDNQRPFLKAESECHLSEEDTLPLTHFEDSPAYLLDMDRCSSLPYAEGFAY
# Method in brief: as §1
# HSF1 = HSF1 (Homo sapiens, UniProt Q00613 1-529); details: protein: recombinant; tags: N-terminal GST; chain copies: 3; dsDNA, one strand shown
# Chain of HSF1 (Q00613 whole entry): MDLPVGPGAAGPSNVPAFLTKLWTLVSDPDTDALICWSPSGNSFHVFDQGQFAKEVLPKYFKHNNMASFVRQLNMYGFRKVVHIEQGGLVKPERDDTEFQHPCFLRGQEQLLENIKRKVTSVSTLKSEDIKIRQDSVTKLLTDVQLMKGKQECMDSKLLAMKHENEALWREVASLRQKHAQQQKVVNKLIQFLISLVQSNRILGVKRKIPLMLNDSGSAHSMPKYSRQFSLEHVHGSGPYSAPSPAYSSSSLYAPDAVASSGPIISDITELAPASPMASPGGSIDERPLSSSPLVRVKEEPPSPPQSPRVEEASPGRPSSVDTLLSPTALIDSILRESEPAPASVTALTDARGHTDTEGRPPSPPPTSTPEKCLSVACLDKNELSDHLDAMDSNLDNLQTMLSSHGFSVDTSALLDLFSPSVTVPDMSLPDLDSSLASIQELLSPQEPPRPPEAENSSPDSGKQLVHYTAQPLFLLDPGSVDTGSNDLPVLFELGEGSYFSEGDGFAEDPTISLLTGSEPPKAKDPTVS
# Method in brief: as §1
# SPIC = molecular target: T7, SPIC (Homo sapiens, UniProt Q8N5J4 1-248); details: protein: recombinant; tags: N-terminal GST; dsDNA, one strand shown
# T7 sequence: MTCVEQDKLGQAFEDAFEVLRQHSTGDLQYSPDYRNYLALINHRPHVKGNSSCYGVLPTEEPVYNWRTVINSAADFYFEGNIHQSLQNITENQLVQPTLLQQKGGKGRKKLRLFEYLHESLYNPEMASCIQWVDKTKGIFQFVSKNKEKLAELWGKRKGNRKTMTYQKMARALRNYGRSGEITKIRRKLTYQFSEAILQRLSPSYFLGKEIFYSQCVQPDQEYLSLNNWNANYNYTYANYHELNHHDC
# Method in brief: as §1
# ELF4 = ELF4 (Homo sapiens, UniProt Q99607 1-663); details: protein: recombinant; tags: N-terminal GST; dsDNA, one strand shown
# Chain of ELF4 (Q99607 whole entry): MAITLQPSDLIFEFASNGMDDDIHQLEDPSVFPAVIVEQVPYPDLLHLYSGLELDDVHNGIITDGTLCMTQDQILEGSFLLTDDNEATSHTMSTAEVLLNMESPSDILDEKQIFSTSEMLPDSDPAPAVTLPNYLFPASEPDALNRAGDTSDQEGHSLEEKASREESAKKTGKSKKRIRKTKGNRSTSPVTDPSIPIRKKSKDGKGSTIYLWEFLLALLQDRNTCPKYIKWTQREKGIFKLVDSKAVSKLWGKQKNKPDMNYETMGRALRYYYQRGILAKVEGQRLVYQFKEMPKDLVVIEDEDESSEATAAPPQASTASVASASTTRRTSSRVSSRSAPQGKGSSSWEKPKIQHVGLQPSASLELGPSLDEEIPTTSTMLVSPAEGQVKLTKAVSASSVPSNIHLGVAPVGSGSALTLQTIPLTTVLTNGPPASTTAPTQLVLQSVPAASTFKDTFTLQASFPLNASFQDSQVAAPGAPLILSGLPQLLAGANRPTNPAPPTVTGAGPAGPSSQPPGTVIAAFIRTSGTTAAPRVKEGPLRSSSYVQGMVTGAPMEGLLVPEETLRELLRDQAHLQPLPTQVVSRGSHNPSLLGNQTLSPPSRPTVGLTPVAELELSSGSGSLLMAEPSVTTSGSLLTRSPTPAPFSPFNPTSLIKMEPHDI
# Method in brief: as §1
# ELK4 = molecular target: T8, ELK4 (Homo sapiens, UniProt P28324-2 1-405); details: protein: recombinant; tags: N-terminal GST; dsDNA, one strand shown
# T8 sequence: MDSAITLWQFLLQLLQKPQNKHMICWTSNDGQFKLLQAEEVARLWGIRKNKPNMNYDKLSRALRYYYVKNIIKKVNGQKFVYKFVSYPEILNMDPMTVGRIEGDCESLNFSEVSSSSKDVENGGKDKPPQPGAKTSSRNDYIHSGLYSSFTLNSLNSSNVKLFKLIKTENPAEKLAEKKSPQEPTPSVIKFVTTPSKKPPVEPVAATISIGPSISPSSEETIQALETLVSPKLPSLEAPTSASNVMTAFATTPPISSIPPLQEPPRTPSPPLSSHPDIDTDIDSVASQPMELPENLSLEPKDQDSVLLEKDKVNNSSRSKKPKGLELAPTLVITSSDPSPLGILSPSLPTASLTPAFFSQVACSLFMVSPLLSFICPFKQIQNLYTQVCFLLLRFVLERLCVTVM
# Method in brief: as §1
# ETV2 = molecular target: T9, ETV2 (Homo sapiens, UniProt O00321 1-342); details: protein: recombinant; tags: N-terminal GST; dsDNA, one strand shown
# T9 sequence: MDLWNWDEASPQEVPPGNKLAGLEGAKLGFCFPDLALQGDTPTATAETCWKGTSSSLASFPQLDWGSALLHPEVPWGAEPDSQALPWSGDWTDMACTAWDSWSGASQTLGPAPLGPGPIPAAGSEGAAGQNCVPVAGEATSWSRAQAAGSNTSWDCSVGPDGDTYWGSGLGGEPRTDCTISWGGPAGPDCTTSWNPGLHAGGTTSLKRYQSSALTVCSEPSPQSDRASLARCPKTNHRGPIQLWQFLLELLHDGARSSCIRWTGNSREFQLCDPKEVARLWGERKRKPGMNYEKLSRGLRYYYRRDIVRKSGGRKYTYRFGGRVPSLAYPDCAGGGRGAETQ
# Method in brief: as §1
# ELF3 = molecular target: T10, ELF3 (Homo sapiens, UniProt P78545 1-371); details: protein: recombinant; tags: N-terminal GST; dsDNA, one strand shown
# T10 sequence: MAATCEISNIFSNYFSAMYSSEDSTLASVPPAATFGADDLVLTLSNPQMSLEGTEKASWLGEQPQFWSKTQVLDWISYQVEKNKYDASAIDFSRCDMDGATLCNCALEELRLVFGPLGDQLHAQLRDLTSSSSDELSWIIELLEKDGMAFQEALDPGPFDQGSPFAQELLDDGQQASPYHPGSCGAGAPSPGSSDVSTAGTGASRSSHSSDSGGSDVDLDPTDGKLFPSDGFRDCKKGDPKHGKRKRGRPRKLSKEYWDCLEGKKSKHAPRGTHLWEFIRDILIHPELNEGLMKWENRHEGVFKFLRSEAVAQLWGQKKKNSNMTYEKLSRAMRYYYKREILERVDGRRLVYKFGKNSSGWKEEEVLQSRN
# Method in brief: as §1
# ETV1 = ETV1 (Homo sapiens, UniProt P50549 1-477); details: protein: recombinant; tags: N-terminal GST; dsDNA, one strand shown
# Chain of ETV1 (P50549 whole entry): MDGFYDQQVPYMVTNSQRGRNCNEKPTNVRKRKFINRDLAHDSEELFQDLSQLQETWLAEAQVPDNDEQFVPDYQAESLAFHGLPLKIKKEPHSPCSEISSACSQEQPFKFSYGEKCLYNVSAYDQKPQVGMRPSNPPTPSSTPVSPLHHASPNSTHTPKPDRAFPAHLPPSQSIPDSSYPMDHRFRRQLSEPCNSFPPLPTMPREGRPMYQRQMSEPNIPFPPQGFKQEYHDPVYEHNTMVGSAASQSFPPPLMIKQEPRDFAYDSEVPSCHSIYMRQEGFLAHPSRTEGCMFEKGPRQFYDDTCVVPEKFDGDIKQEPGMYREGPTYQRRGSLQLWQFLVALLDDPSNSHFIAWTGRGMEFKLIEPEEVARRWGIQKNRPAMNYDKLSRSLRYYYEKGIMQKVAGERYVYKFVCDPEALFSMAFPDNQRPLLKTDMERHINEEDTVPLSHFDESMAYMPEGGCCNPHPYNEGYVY
# Method in brief: as §1
sequence,measurement,setting,value
TGGTAG,binding signal,FLI1,"1.1 fold enrichment (6-mer frequency, TF over GST control)"
same,binding signal,ELK1,"1.02 fold enrichment (6-mer frequency, TF over GST control)"
same,binding signal,GABPA,"1.08 fold enrichment (6-mer frequency, TF over GST control)"
same,binding signal,ERG,"1 fold enrichment (6-mer frequency, TF over GST control)"
same,binding signal,ELF1,"1.05 fold enrichment (6-mer frequency, TF over GST control)"
same,binding signal,EHF,"1.11 fold enrichment (6-mer frequency, TF over GST control)"
same,binding signal,SPI1,"1.03 fold enrichment (6-mer frequency, TF over GST control)"
same,binding signal,SPIB,"1.15 fold enrichment (6-mer frequency, TF over GST control)"
same,binding signal,ELK3,"1.11 fold enrichment (6-mer frequency, TF over GST control)"
same,binding signal,ETV5,"1.07 fold enrichment (6-mer frequency, TF over GST control)"
same,binding signal,HSF1,"1.06 fold enrichment (6-mer frequency, TF over GST control)"
same,binding signal,SPIC,"1.08 fold enrichment (6-mer frequency, TF over GST control)"
same,binding signal,ELF4,"1.11 fold enrichment (6-mer frequency, TF over GST control)"
same,binding signal,ELK4,"1.37 fold enrichment (6-mer frequency, TF over GST control)"
same,binding signal,ETV2,"1.04 fold enrichment (6-mer frequency, TF over GST control)"
same,binding signal,ELF3,"1.13 fold enrichment (6-mer frequency, TF over GST control)"
same,binding signal,ETV1,"1.05 fold enrichment (6-mer frequency, TF over GST control)"
